# According to PubChem BioAssay (NCATS):
# Results filed as inconclusive are left out. Active and inactive are the calls of the source. The call rests on the fitted dose curve; in most records, active means well fitted cell-killing curve with a large enough effect; inconclusive means small, poorly fitted or top-dose-only effect, or effect the other way; inactive means no such curve, though single readings can be large or run the other way.
# Experiment: Quantitative High-Throughput drug screen in 47 multiple myeloma cell lines against the NCATS MIPE library collection: KHM11_PLB cell viability assay (AID 1918962); further: nearly all actives have a fitted effect of over 35% in size
# Conditions: KHM11 myeloma cell viability, CellTiter-Glo ATP luminescence, 48 h; series mostly up to 45.8 µM; viability, % of DMSO control: at the top concentration
# Text: PI: Beverly A. Mock Ph.D.
# Laboratory of Cancer Biology and Genetics,
# Center for Cancer Research, National Cancer Institute,
# National Institute of Health, Bethesda, Maryland
# Drug resistance and disease progression are common in multiple myeloma (MM) patients, underscoring the need for new therapeutic combinations. […] We hypothesized that effective combinations would reduce MYC expression and enhance p16 activity. […] These preclinical data identify potentially useful drug combinations for evaluation in drug-resistant MM and reveal potential mechanisms of combined drug sensitivity.
# Described herein is the primary MIPE qHTS used to cherrypick compounds. Validated compounds were then further tested for potential synergistic activiy.
# [1] Peat TJ, Gaikwad SM, Dubois W, Gyabaah-Kessie N, Zhang S, Gorjifard S, Phyo Z, Andres M, Hughitt VK, Simpson RM, Miller MA, Girvin AT, Taylor A, Williams D, D'Antonio N, Zhang Y, Rajagopalan A, Flietner E, Wilson K, Zhang X, Shinn P, Klumpp-Thomas C, McKnight C, Itkin Z, Chen L, Kazandijian D, Zhang J, Michalowski AM, Simmons JK, Keats J, Thomas CJ, Mock BA. Drug combinations identified by high-throughput screening promote cell cycle transition and upregulate Smad pathways in myeloma. Cancer Lett. 2023 Aug 1;568:216284. doi: 10.1016/j.canlet.2023.216284. Epub 2023 Jun 24. PMID: 37356470; PMCID: PMC10408729.
# SEQUENCE No. (e.g., 1, 2, 3, etc.); […] (e.g., Cells, Incubation, Reagent, etc.); VALUE and DESCRIPTION.
# 1; Cells; 5 uL; white, solid bottom 1536-well Greiner assay plate.
# 2; Compounds; 23 nL; Kalypsis pin tool (Wako USA) equipped with a 1536-well pin head to transfer to the assay plates.
# 3; Incubation; 48 hours; 37C incubation.
# 4; Reagent;5uL; CellTiter Glo (Promega).
# 5; Detector; 425V; Luminescence; Viewlux PerkinElmer.
# NOTES (numbers refer to Sequence numbers above)
# 1. The cell-based screening methods employed in this study were like those previously published. Briefly, the corresponding myeloma cell lines were screened in 1,536-well plates with 500 cells, 5-uL per well for inhibition of cell viability (assessed by measuring ATP levels with CellTiterGlo).
# 2. NCATS MIPE 4.0 library of approved and investigational drugs were added using the Kalypsis pin tool. Wells treated with DMSO only for 100% viability and media only wells for 0% viability were used as controls.
# 3. The assay plates were covered and incubated for 48 hours in a 37C, 5% CO2 incubator with controlled humidity.
# 4. After 48 hours, CellTilter-GloTM luminescent substrate mix (Promega) reagent was added to the assay plate and plates we incubated for 5 min at room temperature.
# 5. Signal was measured as median relative luminescence units on a ViewLux (PerkinElmer) multiplate reader.
# [1] Heske CM, Davis MI, Baumgart JT, Wilson K, Gormally MV, Chen L, Zhang X, Ceribelli M, Duveau DY, Guha R, Ferrer M, Arnaldez FI, Ji J, Tran HL, Zhang Y, Mendoza A, Helman LJ, Thomas CJ. Matrix Screen Identifies Synergistic Combination of PARP Inhibitors and Nicotinamide Phosphoribosyltransferase (NAMPT) Inhibitors in Ewing Sarcoma. Clin Cancer Res. 2017 Dec 1;23(23):7301-7311. doi: 10.1158/1078-0432.CCR-17-1121. Epub 2017 Sep 12. PMID: 28899971; PMCID: PMC6636827.
# Potency means the concentration at half of the fitted maximal effect.
Compound,Potency,"viability, % of DMSO control"
O=C(O)COCCN1CCN(C(c2ccccc2)c2ccc(Cl)cc2)CC1 (stereo not given),7.43 µM (active),
CNC(=O)c1ccc(N2C(=S)N(c3ccc(C#N)c(C(F)(F)F)c3)C(=O)C2(C)C)cc1F,,97.3% (inactive)
CCC(C)N(C)C(=O)c1cc2ccccc2c(-c2ccccc2Cl)n1 (stereo not given),,132% (inactive)
CCOc1cc(C(=O)Nc2ccc(Cl)c(-c3nc4ccccc4[nH]3)c2)cc(OCC)c1OCC,1.18 µM (active),
COc1cccc2cc(-c3nc(C4CCC(C(=O)O)CC4)n4ncnc(N)c34)[nH]c12 (stereo not given),0.118 µM (active),
O=C1CCCC2=C1C(c1[nH]ncc1Cl)N=C(Nc1nc3ccccc3o1)N2 (stereo not given),4.18 µM (active),
CC1(C)CNc2cc(NC(=O)c3cccnc3NCc3ccncc3)ccc21,,97.9% (inactive)
S=C(NCc1ccc2c(c1)OCO2)N1CCN(c2ncnc3c2oc2ccccc23)CC1,0.855 µM (active),
CCCC(CCC)C(=O)O,,117% (inactive)
COc1ccc([C@@H]2CC(=O)c3c(O)cc(O[C@@H]4O[C@H](CO[C@@H]5O[C@@H](C)[C@H](O)[C@@H](O)[C@@H]5O)[C@@H](O)[C@H](O)[C@@H]4O)cc3O2)cc1O,,91.1% (inactive)
Clc1cccc(Cl)c1NC1=NCCN1,,100% (inactive)
CC(C)NCC(O)COc1ccc(COCCOC(C)C)cc1 (stereo not given),,97% (inactive)
CCCc1nc2c(C)cc(-c3nc4ccccc4n3C)cc2n1Cc1ccc(-c2ccccc2C(=O)O)cc1,,99.8% (inactive)
COc1ccc(-c2ccc3c(N4CCOCC4)nc(N4C[C@@H](C)O[C@@H](C)C4)nc3n2)cc1CO,0.0935 µM (active),
O=C(C1CC1)N1CC[C@@H](Cn2c(-c3ccc(-c4ccc5occc5c4)cc3)nc3cnccc32)C1,,78.8% (inactive)
Cc1[nH]c(=O)c(C#N)cc1-c1ccc2nccn2c1,,82.6% (inactive)
CCn1cc(C(=O)O)c(=O)c2cc(F)c(N3CCNC(C)C3)c(F)c21 (stereo not given),,116% (inactive)
CS(=O)(=O)c1cccc(CNc2nc(Nc3ccc4c(c3)CCC(=O)N4)ncc2C(F)(F)F)c1,14.8 µM (active),
CCC(C)(C)C(=O)O[C@H]1C[C@@H](C)C=C2C=C[C@H](C)[C@H](CC[C@@H]3C[C@@H](O)CC(=O)O3)[C@H]21,13.2 µM (active),
CCC(C)n1ncn(-c2ccc(N3CCN(c4ccc(OC[C@H]5CO[C@](Cn6cncn6)(c6ccc(Cl)cc6Cl)O5)cc4)CC3)cc2)c1=O (stereo not given in full),,101% (inactive)

Compound,Potency,"viability, % of DMSO control"
Cc1ccc(NC(=O)c2cccc(C(C)(C)C#N)c2)cc1Nc1ccc2ncn(C)c(=O)c2c1,0.166 µM (active),
Cn1cc(-c2ccc3nnc(C(F)(F)c4ccc5ncccc5c4)n3n2)cn1,4.69 µM (active),
CC[C@H](Nc1ncnc2nc[nH]c12)c1nc2cccc(F)c2c(=O)n1-c1ccccc1,4.69 µM (active),
Cc1ccccc1C(OCCN(C)C)c1ccccc1 (stereo not given),,133% (inactive)
C[C@]1(c2nc3c(C(N)=O)cccc3[nH]2)CCCN1,18.7 µM (active),
CCn1c(-c2nonc2N)nc2c(C#CC(C)(C)O)ncc(OC[C@H]3CCCNC3)c21,7.43 µM (active),
CC(C)(C)OC(=O)CN(Cc1ccc(Cl)cc1)Cc1ccc([N+](=O)[O-])s1,,90.9% (inactive)
Cc1cc2c(C(C)C)c(O)c(O)c(C=O)c2c(O)c1-c1c(C)cc2c(C(C)C)c(O)c(O)c(C=O)c2c1O,10.5 µM (active),
Nc1nc2c(ncn2COCCO)c(=O)[nH]1,,122% (inactive)
C#Cc1cccc(Nc2ncnc3cc(OCCOC)c(OCCOC)cc23)c1,3.32 µM (active),
Cn1cnc2c(F)c(Nc3ccc(Br)cc3Cl)c(C(=O)NOCCO)cc21,0.0469 µM (active),
COc1c(Cl)cc2c([nH]c3cnccc32)c1NC(=O)c1cccnc1C,2.96 µM (active),
NC(=O)C1CCCc2c1[nH]c1ccc(Cl)cc21 (stereo not given),14.8 µM (active),
COc1ccc(COc2cc3oc(=O)c4cc(C(C)O)ccc4c3cc2OC)cc1 (stereo not given),7.43 µM (active),
CCOc1cc(N2CCC(O)CC2)ccc1Nc1ncc2c(n1)N(C)c1ccccc1C(=O)N2C,0.935 µM (active),
O=NN(CCCl)C(=O)NCCCl,,109% (inactive)
Cc1cc(C=c2sc3nc4ccccc4n3c2=O)c(C)n1-c1ccccc1,0.833 µM (active),
COc1ccccc1[C@H](c1cccc2ccccc12)[C@@](C)(C#N)C(=O)N1CCC(c2cccc(C(F)(F)F)c2)CC1,6.62 µM (active),
NCCc1ccc(O)c(O)c1,,95.6% (inactive)
CN1CCN(CCCN2c3ccccc3Sc3ccc(C(F)(F)F)cc32)CC1,10.5 µM (active),
